# Assay results from PubChem BioAssay (NCI).
# Compounds without any hit were thinned out: in the full panel of roughly 79,000, 15% have a hit. Unmarked numbers belong to inactive results. Calls of active or inactive are those of the source. Rule as the data show it: active = growth inhibition above about 70%; inactive = the rest. Where a SMILES comes first, the peptide text is derived from it. [ ]: non-standard residue; d: D form. The star is where a group is joined. ξ: configuration not given here. NMeY = CN[C@@H](Cc1ccc(O)cc1)C(=O)O; Cbz = O=C(OCc1ccccc1)*; ξA = CC(N)C(=O)O
# Assays:
# [1] = NCI Yeast Anticancer Drug Screen. Data for the rad50 strain (AID 155);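 also: 0% = growth of vehicle-only cultures of the same strain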; details: S. cerevisiae rad50 strain growth inhibition; at 50.0 µM; active compounds read high
# How it was run: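 Yeast carrying a defined DNA repair defect were exposed to test compounds, and growth was compared with vehicle-treated controls to give percent inhibition.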
# [2] = NCI Yeast Anticancer Drug Screen. Data for the sgs1 mgt1 strain (AID 161);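 also: 0% = growth of cultures given vehicle only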; details: S. cerevisiae sgs1 mgt1 strain, at 50.0 µM, active compounds read high
# How it was run: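 Genetically altered yeast, compound exposure, growth inhibition relative to vehicle.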
# [3] = NCI Yeast Anticancer Drug Screen. Data for the cln2 rad14 strain (AID 165);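 also: 0% = growth equal to vehicle treated cultures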; details: S. cerevisiae cln2 rad14 strain, at 50.0 µM, active compounds read high
# How it was run: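 Each compound was tested on cln2 rad14 yeast. Inhibition of growth was calculated against vehicle-exposed controls.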
# [4] = NCI Yeast Anticancer Drug Screen. Data for the bub3 strain (AID 167); details: S. cerevisiae bub3 mutant strain, at 50.0 µM, active compounds read high
# How it was run: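 Compounds were applied to a genetically altered yeast strain carrying a cell-cycle control defect. Growth inhibition was scored against vehicle-treated controls.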
# [5] = NCI Yeast Anticancer Drug Screen. Data for the mlh1 rad18 strain (AID 175); details: S. cerevisiae mlh1 rad18 strain growth inhibition; at 50.0 µM; active compounds read high
# How it was run: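 Vehicle-treated cultures served as the reference for growth inhibition in a yeast strain carrying DNA damage repair alterations exposed to each compound.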
# [6] = NCI Yeast Anticancer Drug Screen. Data for the mec2-1 strain (AID 157); details: S. cerevisiae mec2-1 strain, at 50.0 µM, active compounds read high
# How it was run: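 Vehicle-treated cultures served as reference for growth inhibition of compound-exposed mec2-1 yeast.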
SMILES,growth inhibition [1],growth inhibition [2],growth inhibition [3],growth inhibition [4],growth inhibition [5],growth inhibition [6]
O=c1oc2ccccc2c(N2CCCCC2)c1Cl,1.6%,12.3%,22.1%,17.6%,15%,–
O=c1[nH]cnc2oc(-c3ccccc3)nc12,-0.3%,-6.35%,-41.2%,-15.8%,4.75%,–
C=CCC12CC(C)OC1=Nc1ccccc1NC2=O (stereo not given),-0.95%,-18.2%,21.1%,7.2%,-9.8%,–
CCOC(=O)c1c(NC2=NCCC2)n[nH]c1N,7.05%,15%,14.7%,-18.6%,5.9%,–
Cn1nnc(/C(N)=N/N=C/c2ccccc2)n1,1.95%,-1.55%,-22.2%,-12.6%,-15.4%,–
O=C1CN(CN2CCOCC2)C(=O)CN1CN1CCOCC1,39.3%,44%,18.6%,36.2%,32.9%,–
Cc1ccc(C(=O)/C=C(\C(=O)c2ccccc2)c2ccccc2)cc1C,12.5%,1.85%,11.7%,11.3%,9.65%,–
CC(=O)c1c(C)c(C)c(=O)n(C/C=C(\C)CCC=C(C)C)c1O,98% (active),98.7% (active),97.4% (active),98.3% (active),98.1% (active),–
CCCC1OCC(C)(CC)CO1 (stereo not given),27.6%,-4.9%,12%,-9.65%,-9.05%,–
O=P(Nc1ccc(Cl)cc1)(Nc1ccc(Cl)cc1)N1CCCCC1,23%,5.8%,-21%,19.9%,9.2%,–
Nc1ncnc2nc(SC3OC(CO)C(O)C(O)C3O)[nH]c12 (stereo not given),10.2%,9.9%,-9%,12.8%,2.85%,–
Cc1nc(C)c(N2CCN(C(=O)O)CC2)c(=O)[nH]1,-23.6%,-16%,9.85%,5.15%,-58.4%,–
NC(=O)NNC/C(Cl)=C(\Cl)C(=O)O,-1.65%,8.7%,16.9%,5.5%,2.85%,–
C[N+]12C=CC=C1C(N1CCCC1)c1sc(-c3ccc(Cl)cc3)cc12 (stereo not given),7.9%,22%,7.3%,0.55%,16.4%,–
O=C(O)CSCc1cc2c(O)c(c1)Cc1cc(CSCC(=O)O)cc(c1O)Cc1cc(CSCC(=O)O)cc(c1O)Cc1cc(CSCC(=O)O)cc(c1O)C2,-6.9%,-6.55%,14.7%,43.8%,-0.1%,–
CCOC(=O)c1c(N)n(-c2ccccc2)c(=O)n(-c2ccccc2)c1=O,-8.85%,-30.9%,19.4%,-31.8%,-34%,–
N/N=C/c1cccn1-c1ccccc1Cl,33.8%,26.9%,0.35%,28.2%,14.8%,–
C=CCN1COc2c(cc3c4c(cccc24)C(=O)O3)C1,-0.25%,10.1%,8.35%,6.35%,8.35%,–
Cc1ccc(S(=O)(=O)NC(CO)C(=O)O)cc1 (stereo not given),-1.1%,-30.4%,-24.6%,-46%,-9.65%,–
COC(=O)C(=O)C1CCc2c(ccc3c2CCCC3)C1 (stereo not given),0.8%,22.9%,-8.8%,8.2%,10.2%,–

SMILES,growth inhibition [1],growth inhibition [2],growth inhibition [3],growth inhibition [4],growth inhibition [5],growth inhibition [6]
COc1cccc(C(F)(F)F)c1,-3.1%,-10.3%,-6.85%,19.4%,-13%,–
CCOC(=O)C(/C=N/Nc1ccc([N+](=O)[O-])cc1[N+](=O)[O-])Oc1cccc(OC)c1 (stereo not given),-8.85%,-19.8%,-15.1%,-8.75%,-1.55%,–
CCOC(=O)C1CSC(c2ccccc2)=N1 (stereo not given),8.75%,–,-4.25%,-8.35%,27.1%,-4.4%
COc1ccc(C[C@@H](C(=O)N[C@@H](C)C(N)=O)N(C)C(=O)[C@@H]2CCCN2C(=O)[C@H](CC(C)C)NC(=O)C(C)NC(=O)OCc2ccccc2)cc1 (stereo not given in full) (Cbz-[ξA]LP[NMeY](Me)A-NH2),29.1%,-7.95%,-4%,-38.2%,-44.2%,–
COC(=O)C1OC2(CCCC3CC32)O[C@H]1C(=O)OC (stereo not given in full),-8.35%,-20.6%,-13.2%,-13.8%,6.35%,–
c1cc(-c2cc(-c3cc(-c4ccncc4)n[nH]3)[nH]n2)ccn1,9.45%,8.45%,3.3%,-13.8%,4.6%,–
CCOC(=O)c1cc2c(nc1N)C(=O)CCC2,-0.1%,34.2%,16.9%,30.9%,-30.9%,–
CCOC(=O)CSc1ccnc(=O)[nH]1,-9.25%,-5.35%,0.1%,-16%,-31.8%,–
O=C(Nc1cccc(C(F)(F)F)c1)C(=O)C(C(=O)c1ccc(Cl)c(Cl)c1)C1OC(=O)c2ccccc21 (stereo not given),34.9%,-1.35%,63.6%,45.4%,37.4%,–
N#CNc1ccccc1,0.05%,-12.2%,-8.8%,5.15%,3.45%,–
O=C1C=C(C2=CC(=O)C(=O)c3ccccc32)c2ccccc2C1=O,27.5%,6.55%,-5%,53.1%,35.2%,–
Cc1ccc(NC2C=C(c3ccccc3)Oc3ccccc32)c(C)c1 (stereo not given),20.1%,20.9%,-3.25%,14.1%,8.45%,–
CN(C)c1ccc(C=Nc2cc(Cl)ccc2O)cc1,38.9%,37.4%,-2.9%,66%,52.9%,–
O=C1OC(c2ccccc2)=N/C1=C\c1ccc(F)cc1,-10.4%,-1.75%,-10.2%,-19.3%,-3.75%,–
O=C(/C(=C(/[O-])C(F)(F)F)[n+]1ccc2ccccc2c1)C(F)(F)F,-16.4%,-5.3%,-40.1%,-28.6%,-0.4%,–
CCCCS(=O)(=O)N(CCC)CCC,9.55%,5.25%,-18.1%,-3.95%,-13.3%,–
CO/C(=N\N=C\c1cccc(Cl)c1)c1ccncc1,6.35%,-13.8%,-24.4%,-18.1%,-11.1%,–
C#CC(CCC)NC(C)(C)C (stereo not given),31.7%,7.35%,-10.8%,1.95%,21.3%,–
NC(Cc1cccc(F)c1)C(=O)O (stereo not given),-1.3%,6.7%,-12.4%,-9.1%,10%,–
